# Assay outcomes: PubChem, National Center for Advancing Translational Sciences (NCATS)
# In the library only some 2.4% were active in any assay of this set; here they are far more common.
# FEN1 inhibitor: inhibitors of human flap endonuclease 1; P39748; Recombinant FEN1 flap cleavage, fluorescence, 15 min; Potency, µM (titrated, usually from 114 µM), actives largely listed as inhibitors; 390,000 compounds, 0.35% hits; AID 588795; note: nearly all actives have a fitted effect of over 65% in size
#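 FEN1 at 10 nM preincubated with compounds 15 min at room temperature, then flap DNA substrate added at 50 nM final. Signal read at 0 and 15 min; concentration-response fitted with four-parameter Hill equation.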
# Pol eta inh-1: inhibitors of human DNA polymerase eta | Q9Y253 | recombinant Pol eta, fluorescent DNA replication assay | Potency, µM (top dose mostly 114 µM), most hits filed as inhibitors | 390,000 compounds, 1.2% hits
#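 Pol eta (10 nM) was preincubated with compounds for 15 min at room temperature, after which fluorescent replication substrate (50 nM final) was added to start the reaction. Fluorescence was read kinetically at 0 and 10 min.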
# Pol beta inh: inhibitors of human DNA polymerase beta; Pol beta primer extension/strand displacement, fluorescence kinetic; Potency, µM (top dose mostly 114 µM), hits mostly inhibitors; 340,000 compounds, 1.3% hits; AID 485314
#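 Pol beta (10 nM) was preincubated with compound for 15 min at room temperature. The reaction was then started with 50 nM substrate and read immediately and after a further 10 min at room temperature.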
# Pol iota inh: inhibitors of human DNA polymerase iota. 390,000 compounds, 1% hits. AID 588590. Potency, µM (doses to about 115 µM), most hits filed as inhibitors. Pol iota fluorescent replication assay, 10 min
#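 Pol iota at 10 nM preincubated 15 min with compounds at room temperature; reaction started with fluorescent substrate, 50 nM final. Fluorescence read kinetically at 0 and 10 min; buffer-only wells as negative control.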
# WRN inhibitor: WRN helicase (human) inhibition; Q14191; WRN helicase unwinding, fluorescent forked duplex, kinetic; Potency, µM (highest dose often 114 µM), actives largely listed as inhibitors; 360,000 compounds, 0.46% hits; AID 651768; note: nearly all actives have a fitted effect of over 55% in size
# Target sequence (Q14191 whole entry, looked up): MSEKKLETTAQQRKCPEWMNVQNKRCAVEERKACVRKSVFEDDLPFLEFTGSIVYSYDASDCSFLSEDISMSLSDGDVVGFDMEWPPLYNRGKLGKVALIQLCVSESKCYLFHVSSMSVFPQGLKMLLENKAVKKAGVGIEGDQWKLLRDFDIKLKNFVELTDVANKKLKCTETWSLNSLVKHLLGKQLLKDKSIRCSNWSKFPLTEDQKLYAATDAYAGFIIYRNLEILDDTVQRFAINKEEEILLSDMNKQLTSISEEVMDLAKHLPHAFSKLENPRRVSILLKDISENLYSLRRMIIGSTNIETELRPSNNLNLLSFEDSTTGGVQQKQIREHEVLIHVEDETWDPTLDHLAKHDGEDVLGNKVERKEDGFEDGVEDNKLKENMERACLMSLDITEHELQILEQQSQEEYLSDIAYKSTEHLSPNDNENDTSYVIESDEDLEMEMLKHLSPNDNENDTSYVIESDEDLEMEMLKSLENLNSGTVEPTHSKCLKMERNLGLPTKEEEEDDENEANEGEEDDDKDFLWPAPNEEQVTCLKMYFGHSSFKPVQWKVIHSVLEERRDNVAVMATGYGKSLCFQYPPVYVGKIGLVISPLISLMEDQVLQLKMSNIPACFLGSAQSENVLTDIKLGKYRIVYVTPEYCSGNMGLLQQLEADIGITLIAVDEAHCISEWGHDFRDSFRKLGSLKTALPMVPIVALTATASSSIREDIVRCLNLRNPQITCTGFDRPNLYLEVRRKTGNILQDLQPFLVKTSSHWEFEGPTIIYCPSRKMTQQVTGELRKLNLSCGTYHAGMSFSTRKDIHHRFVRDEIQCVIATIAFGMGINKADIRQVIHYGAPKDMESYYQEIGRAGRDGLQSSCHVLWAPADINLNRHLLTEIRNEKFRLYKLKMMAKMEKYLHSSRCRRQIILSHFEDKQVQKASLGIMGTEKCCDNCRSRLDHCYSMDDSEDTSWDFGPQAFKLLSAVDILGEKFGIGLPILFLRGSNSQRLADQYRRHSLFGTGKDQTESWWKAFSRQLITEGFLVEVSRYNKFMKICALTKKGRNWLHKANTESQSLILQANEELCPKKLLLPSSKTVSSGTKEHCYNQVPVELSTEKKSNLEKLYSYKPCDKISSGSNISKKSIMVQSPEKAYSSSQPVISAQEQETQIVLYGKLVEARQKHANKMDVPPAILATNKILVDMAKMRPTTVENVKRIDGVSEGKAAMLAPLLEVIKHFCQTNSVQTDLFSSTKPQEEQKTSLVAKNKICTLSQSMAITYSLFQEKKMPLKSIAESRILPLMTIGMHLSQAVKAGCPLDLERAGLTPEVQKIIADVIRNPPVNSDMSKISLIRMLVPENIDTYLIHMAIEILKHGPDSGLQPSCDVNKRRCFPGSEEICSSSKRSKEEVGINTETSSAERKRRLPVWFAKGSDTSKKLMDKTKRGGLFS
#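 Kinetic fluorescence helicase assay: unwinding of a quenched forked DNA duplex (100 nM final) with 2 mM ATP final raises red fluorescence (525/598 nm). Compounds sat 15 min at room temperature with 20 nM WRN beforehand.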
# Pol kappa inh-1: inhibitors of human DNA polymerase kappa; Q9UBT6; purified Pol kappa, fluorescent DNA synthesis assay, 10 min; AID 588579; Potency, µM (doses to about 107 µM), actives largely listed as inhibitors; 400,000 compounds, 0.53% hits
#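 Activity was followed as the change in fluorescence between reads at 0 and 10 min after starting the reaction with 50 nM substrate. Beforehand, 10 nM polymerase had been preincubated with compound for 15 min at room temperature.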
# Pol kappa inh-2: confirmation of human DNA polymerase kappa inhibitors | Potency, µM, usual class: inhibitors | purified Pol-kappa, fluorescent strand-displacement substrate | shares compounds with Pol eta inh-1 | AID 720501 | 920 compounds, 76% hits
# Pol eta inh-2: Pol eta (human) inhibition, cherry-pick confirmation; AID 720502; shares compounds with Pol eta inh-1; Pol eta primer extension, TAMRA/BHQ fluorescence, 10 min; Potency, µM, hits mostly inhibitors; 2,600 compounds, 64% hits
# Hits are given with their value; n = inactive; u = inconclusive; x = no result given; [ ] = remark or other dose. Calls come from the whole dose curve; as a rule, active = well fitted curve in the direction sought with a large enough effect; inconclusive = small, poorly fitted or top-dose-only effect, or another doubt; inactive = no such curve, though single readings can be large; an effect the other way counts as inactive or inconclusive.
SMILES,FEN1 inhibitor,Pol eta inh-1,Pol beta inh,Pol iota inh,WRN inhibitor,Pol kappa inh-1,Pol eta inh-2,others
COc1cc(C2CC(=O)Oc3c2c(=O)n(C)c2ccccc32)ccc1O (stereo not drawn),u,35µM,u,u,n[11.6 µM],u,u,Pol kappa inh-2=47
O=[N+]([O-])c1ccc(N/N=C/c2ccccc2)c(F)c1,n,n,n,n,n,n,x,
Cn1cccc1C(=O)N1CCC2(CC1)CN(C(c1ccccc1)c1ccccc1)C2,x,x,x,x,x,n,x,
CC(=O)N=c1c(C#N)cc2c(=O)n3cccc(C)c3nc2n1Cc1ccco1,n,32µM,u,40µM,n,n,u,
Cc1ccc(S(=O)(=O)N(CC(O)Cn2c3ccccc3c3ccccc32)c2cccc(C(N)=O)c2)cc1 (stereo not drawn),n,n,n,n,x,n,x,
CCOc1ccc(C(=O)Nc2ccc3c(c2)C(=O)NC3=O)cc1,n,n,n,n,n,n,x,
FC(F)(F)c1ccccc1-c1cc(NCc2cccs2)ncn1,x,x,x,x,x,n,x,
Cc1cccc(-c2n[nH]c(=S)n2/N=C/C=C/c2ccco2)c1,u,79.4µM,u,12.6µM,n,44.7µM,u,
O=C(CCNS(=O)(=O)c1ccc(Br)cc1)NCCc1ccccc1,n,n,n,n,n,n,x,
N=C1/C(=C/c2ccc(Br)o2)C(=O)N=C2SC(CC(=O)N3CCCC3)=NN12,u,8.9µM,8.9µM,18µM,50µM,35µM,38,
O=C1/C(=C/c2ccncc2)CCC/C1=C\c1ccncc1,n,45µM,n,10µM,u,n,u,
COc1cccc(N2CC(O)=C(c3nc4ccccc4c(=O)[nH]3)C2=N)c1,n,n,n,n,n,n,x,
Cc1ccc(-c2csc3ncn(CC#N)c(=O)c23)cc1C,u,20µM,32µM,28µM,n[11.6 µM],79µM,54,Pol kappa inh-2=60
Cc1noc(/C=C/c2ccccc2F)c1S(=O)(=O)N1CCC(C(=O)N(C)Cc2ccco2)CC1,n,n,n,n,x,n,x,
CC(=O)n1cc(N(C(=O)CCl)c2ccc(Cl)cc2)c2ccccc21,n,28.2µM,n,u,n,n,u,
CC(C)c1ccc(NC(=O)CSC2=Nc3ccccc3C3=NC(CCC(=O)NCc4cccs4)C(=O)N23)cc1 (stereo not drawn),n,n,n,n,x,n,x,
Cc1oc(C(=O)O)cc1CSCc1cc(C(=O)O)c(C)o1,n,3.2µM,22µM,u,u,u,27,
O=C(N/N=C/c1coc2ccccc2c1=O)c1cc(Br)c(O)c(Br)c1,n,u,n,n,n[11.6 µM],n,u,
CC(=O)/C(N=Nc1ccc(C(=O)O)cc1[N+](=O)[O-])=C(\C)O,n,11µM,u,50µM,n[11.6 µM],u,u,
COc1cccc2sc(Nc3nc(-c4ccncc4)cs3)nc12,n,n,u,n,n,n,x,
Cc1ccc(-c2csc(NC(=O)C3CC(=O)N(c4ccc5c(c4)OCCO5)C3)n2)o1 (stereo not drawn),n,x,x,n,x,n,x,
Cc1ccc(-c2ccc(CCC(=O)O)n2Cc2ccco2)cc1,n,22µM,u,u,u,n,u,
COc1cc(OC)c(/C=C/c2ccc3ccccc3[n+]2[O-])c(OC)c1,n,x,x,n,x,n,x,
CCCOc1cc2c(C#N)c(N3CCCC3)nc(N)c2c(N)n1,n,45µM,x,u,n,n,u,
CSc1ccc(/C=C2\C(=N)N3N=C(CC(=O)N4CCCCC4)SC3=NC2=O)cc1,n,45µM,u,u,n[11.6 µM],89µM,x,Pol kappa inh-2=67
O=C(COC(=O)c1ccccc1Nc1cccc(C(F)(F)F)c1)NCc1ccco1,n,20µM,40µM,u,n,u,67,
CC(=O)NC1[C@H]([C@H](O)[C@H](O)CO)OC(C(=O)O)=C[C@H]1N=C(N)N (stereo partly drawn),x,x,x,x,x,n,x,
